Out of some 400,000 compounds screened, about 2,100 (0.53%) were called active. Not shown: some 14% with an inconclusive outcome. The rule behind the calls is not given here. This excerpt belongs to a sample that is enriched for actives.
The compounds below were run against Ataxin-2 (Homo sapiens) (UniProt Q99700) (assay: qHTS for Inhibitors of ATXN expression.).
Type: functional

Chain of Ataxin-2 (Homo sapiens) (Q99700 whole entry): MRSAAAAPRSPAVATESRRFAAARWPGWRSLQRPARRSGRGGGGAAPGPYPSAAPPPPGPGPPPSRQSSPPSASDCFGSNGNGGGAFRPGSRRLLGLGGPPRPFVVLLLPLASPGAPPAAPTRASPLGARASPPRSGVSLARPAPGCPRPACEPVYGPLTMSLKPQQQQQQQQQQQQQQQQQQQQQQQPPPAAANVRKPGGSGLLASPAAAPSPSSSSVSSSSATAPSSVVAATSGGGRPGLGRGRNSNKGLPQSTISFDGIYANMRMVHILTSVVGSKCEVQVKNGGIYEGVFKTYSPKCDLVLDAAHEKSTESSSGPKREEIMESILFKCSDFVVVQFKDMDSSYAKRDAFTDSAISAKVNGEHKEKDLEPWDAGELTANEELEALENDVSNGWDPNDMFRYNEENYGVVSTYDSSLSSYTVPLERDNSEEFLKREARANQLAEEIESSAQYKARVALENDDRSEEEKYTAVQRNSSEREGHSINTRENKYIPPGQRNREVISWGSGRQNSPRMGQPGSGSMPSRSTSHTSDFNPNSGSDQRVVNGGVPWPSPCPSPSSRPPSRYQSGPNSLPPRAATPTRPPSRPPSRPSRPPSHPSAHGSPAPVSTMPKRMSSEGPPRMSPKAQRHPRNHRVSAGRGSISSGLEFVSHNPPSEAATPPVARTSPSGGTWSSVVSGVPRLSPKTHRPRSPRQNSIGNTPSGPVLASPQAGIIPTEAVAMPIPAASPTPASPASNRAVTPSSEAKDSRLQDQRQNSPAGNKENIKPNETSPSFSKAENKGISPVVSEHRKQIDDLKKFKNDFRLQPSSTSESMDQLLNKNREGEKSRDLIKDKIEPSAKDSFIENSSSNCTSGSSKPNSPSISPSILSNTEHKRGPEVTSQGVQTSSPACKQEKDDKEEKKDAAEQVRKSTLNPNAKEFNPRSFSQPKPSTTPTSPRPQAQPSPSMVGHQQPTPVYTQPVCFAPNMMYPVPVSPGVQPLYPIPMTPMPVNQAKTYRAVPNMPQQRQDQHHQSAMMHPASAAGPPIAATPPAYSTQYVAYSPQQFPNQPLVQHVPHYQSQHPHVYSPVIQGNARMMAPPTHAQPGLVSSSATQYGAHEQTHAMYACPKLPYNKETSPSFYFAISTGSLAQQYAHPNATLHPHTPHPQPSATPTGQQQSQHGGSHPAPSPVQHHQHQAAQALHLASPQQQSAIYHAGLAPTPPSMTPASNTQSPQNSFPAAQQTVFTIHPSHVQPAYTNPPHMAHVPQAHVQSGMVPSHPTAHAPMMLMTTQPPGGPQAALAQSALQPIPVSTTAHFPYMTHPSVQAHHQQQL

Structure (SMILES) | Potency
CC[C@@]1(O)C(=O)OCc2c1cc1n(c2=O)Cc2cc3c(CN(C)C)c(O)ccc3nc2-1 | inactive
Clc1ccc(C2=Nn3c(nnc3-c3cc(-c4ccccc4)[nH]n3)SC2)cc1 | 35.5 µM (active)
COc1ccc(NC(=O)c2c(NCc3sccc3C)sc3c2CCCCC3)c(OC)c1 | 39.8 µM (active)
C=CCn1c(SCC(=O)c2[nH]c(C)c(C(=O)OCC)c2C)nc2scc(-c3ccc(OC)c(OC)c3)c2c1=O | 20 µM (active)
CC12CCC(C1)C(C)(C)C2NS(=O)(=O)c1ccc(F)cc1 (centres undefined) | inactive
CC1CCc2cc(F)ccc2N1C(=O)CCl (centres undefined) | 29.9 µM (active)
O=C(CCn1nnc2ccccc21)N/N=C\Cc1ccccc1 | inactive
CCCCNc1c(-c2ccc(-c3ccc(C(C)=O)cc3)c(OC)c2)nc2cnccn12 | inactive
CC(=O)Nc1nn(C)c2nc3ccc(C)cc3cc12 | inactive
CCCCNc1c(-c2ccc(SC(C)CC)cc2)nc2cnccn12 (centres undefined) | inactive
C=C1CC2(CC(c3ccccc3)OC(c3ccccc3)C2)OC1=O (centres undefined) | 39.8 µM (active)
CCCOc1cccc(C2c3c(oc4ccc(F)cc4c3=O)C(=O)N2CCCN2CCOCC2)c1 (centres undefined) | inactive
CCN(CC)c1ccc(C(=C2C=CC(=[N+](CC)CC)C=C2)c2ccc(N(CC)CC)cc2)cc1 | 10 µM (active)
c1ccc(C2=NN(c3ccccc3)CC2)cc1 | inactive
Cc1ccc(OCCSc2nc3ccccc3n2CC(=O)N2CCCCC2)c(C)c1 | 35.5 µM (active)
CC1CCN(C(=O)CCC(=O)Nc2nnc(C(F)(F)F)s2)CC1 | inactive
CCc1nc2c(OCCC3CCCCC3)cccn2c1N(C)C(=O)C(C)C | 35.5 µM (active)
COc1cccc(-n2c(C)cc(/C=C3/C(=N)N4C(=NC3=O)SN=C4S(C)(=O)=O)c2C)c1 | inactive
Cc1ccc2nc(NCC(N)=O)nc(-c3ccccc3)c2c1 | inactive
CCOCCCn1c(=N)c(C(=O)NC(C)c2ccccc2)cc2c(=O)n3cccc(C)c3nc21 (centres undefined) | inactive
Cc1cc(O)c(CN(C)C)c2c1C(=O)/C(=C/c1ccco1)O2 | inactive
COc1ccccc1-n1c(N)c(C(=O)NCC2CCCO2)c2nc3ccccc3nc21 (centres undefined) | inactive
N#C/C(=C(/O)COC(=O)c1ccccc1O)c1nc2ccccc2s1 | inactive
CCn1c(CNC(=O)c2ccc3c(c2)OCO3)nnc1SCC(=O)Nc1ccccc1F | inactive
Cc1cccc(-n2cc(CNCCc3nc(C)cc(C)n3)c(-c3cccc(F)c3)n2)c1 | 31.6 µM (active)

Structure (SMILES) | Potency
CC(/C=C(\O)c1ccc(Br)cc1)=N/NC(=O)c1ccccc1 | inactive
O=C(NCc1ccco1)c1cc2ccc(O)cc2oc1=O | inactive
CSc1ccc(C2c3c(-c4ccccc4O)n[nH]c3C(=O)N2Cc2ccncc2)cc1 (centres undefined) | 22.4 µM (active)
O=C(CCl)N(Cc1cccc([N+](=O)[O-])c1)c1cccc(Cl)c1 | 2.67 µM (active)
COc1ccc(C(=O)N/N=C/c2sc3ccccc3c2O)cc1 | inactive
CCOc1ccc(CCNC(=O)Cn2ncn3nc(-c4ccc(OC)cc4)cc3c2=O)cc1OCC | inactive
Cc1cccn2c(=O)c3cc(C(=O)NCc4cccnc4)c(=N)n(C(C)C)c3nc12 | inactive
Cc1ccc(S(=O)(=O)N(C)CC(=O)NCC(c2ccc(F)cc2)N2CCOCC2)cc1 (centres undefined) | inactive
C[C@H]1CN([C@@H](C)CO)S(=O)(=O)c2ccc(Br)cc2O[C@@H]1CN(C)Cc1cccc(F)c1 | 25.1 µM (active)
O=C1OCCN=C1/C=C(\O)c1ccc(Cl)cc1 | inactive
CCCN(CCC)S(=O)(=O)c1ccc(C(=O)Nc2sc3c(c2C(=O)OC)CCN(CC)C3)cc1 | inactive
COc1ccccc1N/C=C/c1onc(C)c1[N+](=O)[O-] | inactive
O=C(CSc1nc2cc(Cl)c(Cl)cc2[nH]1)c1ccc2c(c1)OCO2 | inactive
COc1ccc(-c2[nH]ncc2CNC(C)c2cn(C)nc2C)c(F)c1 (centres undefined) | inactive
Oc1ccc2nnc3c(Br)cnn3c2c1 | inactive
CC1CN(C(=O)c2cc3c(=O)n4ccccc4nc3n2C)CC(C)O1 (centres undefined) | inactive
Cc1ccc2[nH]c(CSc3nc(C)cc(C)c3C#N)nc2c1 | inactive
Cn1c(SCc2ccccc2F)nc2ccccc2c1=O | inactive
O=C(CN1C(=O)c2cccc3cccc1c23)NC1CCCCC1 | inactive
Cc1ccc(Nc2cc(C)c(O)c(C)c2)cc1 | inactive
Cc1ccccc1C(=O)OC(C)CN1CCN(C)CC1 (centres undefined) | inactive
C1=C/C(=N\C2CCCCC2)C=C2C1=NC13CCCCC1CC1=C(CCCC1)N23 (centres undefined) | 35.5 µM (active)
NC(=O)CC(NC(=O)c1ccc(Br)cc1)c1ccc(NC2CCCCCCC2)c([N+](=O)[O-])c1 (centres undefined) | 31.6 µM (active)
Cc1cc(C(F)(F)F)c2c(N)c(C(=O)Nc3cc(C)on3)sc2n1 | inactive
CCc1cc(=O)oc2cc(O[C@@H]3O[C@H](CO)[C@@H](O)[C@H](O)[C@H]3O)c(Cl)cc12 | inactive

Structure (SMILES) | Potency
Clc1ccc(-n2nnnc2Sc2ncnc3sccc23)cc1 | 20 µM (active)
CN(C)c1nc(-c2cccs2)cc(C(F)(F)F)c1C#N | inactive
CC(=O)n1c(/C=N/c2ccccc2)c(O)c2ccccc21 | inactive
CCC1Cc2c(nc(N)c3c(N)nc(N4CCCCC4)c(C#N)c23)O1 (centres undefined) | inactive
COc1ccc(OC)c(CN2CCN(Cc3cc(=O)oc4cc(O)ccc34)CC2)c1 | inactive
CN(O)C(=S)c1ccccc1 | 8.91 µM (active)
Cc1cc(C)c(CN2CCN(CCCn3cnc(C(=O)Nc4ccc(C)c(C)c4)n3)CC2)c(C)c1 | 35.5 µM (active)
c1ccc(Nc2scc(-c3ccccc3)[n+]2Cc2ccco2)cc1 | inactive
Cc1cc(O)nc2c1c(-c1ccccc1)nn2C | inactive
OC[C@@H]1[C@@H](c2ccccc2)C(c2ccc(F)cc2)=NN1c1ccccc1 | inactive
Cc1c(O)ccc2c(CN3CCN(Cc4ccccc4)CC3)cc(=O)oc12 | inactive
O=C1[C@H]2C(c3ccccc3)=NN(c3ccccc3)[C@H]2C(=O)N1c1ccccc1 | inactive
CC(CNC(=O)c1cc(COc2ccc3ncccc3c2)on1)c1ccccc1 (centres undefined) | 44.7 µM (active)
O=C(OCn1ncc(Cl)c(Cl)c1=O)c1cccc(C(F)(F)F)c1 | 39.8 µM (active)
O=C(NCCO)c1ccc2nc(Cc3cccc(Cl)c3)oc2c1 | inactive
O=C(NCCCCCCCN1CCCCCCC1)C(C1CCCCC1)C1CCCCC1 | 21.2 µM (active)
CC(C)(C)[S+]([O-])N1Cc2cc(C(=O)NCc3ccc(Oc4ccccc4)cc3)nc(-c3cccc(-c4cc5ccccc5o4)c3)c2[C@H]1CCO (some centres undefined) | 35.5 µM (active)
O=C(c1ccccc1Cl)N1N=C(c2cccs2)CC1c1cccc(O)c1 (centres undefined) | inactive
Cc1ccc(-c2nc(N/N=C/c3cccc([N+](=O)[O-])c3)c3ccccc3n2)cc1 | 39.8 µM (active)
COc1ccc(-c2cc3ccc(OC(C)C(=O)O)cc3oc2=O)cc1 (centres undefined) | inactive
Cc1ccc2nc(-c3ccc(NC(=O)c4cccnc4)cc3)oc2c1 | 25.1 µM (active)
c1ccc(N/N=C(\Cc2ncc[nH]2)c2ccccc2)cc1 | inactive
COc1ccc(S(=O)(=O)NCC2CCCN(C(=O)c3cccnc3)C2)cc1 (centres undefined) | inactive
COc1cc(CN2CCC3(CCC(CNC(=O)c4ccccc4)O3)CC2)cc(OC)c1 (centres undefined) | 11.2 µM (active)
COc1ccccc1Cc1c(-c2cccc(Cl)c2)nc2ccc(C)cn12 | 22.4 µM (active)

Structure (SMILES) | Potency
Cc1ccccc1OCC(=O)Nc1cccc(Cl)c1C | inactive
O=C(O)/C=C/c1cn(-c2ccccc2)nc1-c1cccs1 | inactive
COc1ccc(Br)cc1C(C[N+](=O)[O-])c1c(N)n(C)c(=O)n(C)c1=O (centres undefined) | 17.8 µM (active)
O=C(c1ccc(F)cc1)C1CCN(Cc2ccccc2)CC1 | inactive
COc1ccc2c(c1)c(=O)oc1cc(O)ccc12 | inactive
Cc1nn(Cc2ccccc2)c(C)c1C(=O)N1CCN(S(=O)(=O)/C=C/c2ccccc2)CC1 | inactive
NC(=O)CC(NC(=O)Cc1cccc2ccccc12)c1ccc(NCCOc2ccccc2)c([N+](=O)[O-])c1 (centres undefined) | 17.8 µM (active)
O=C(O)CN1C(=O)/C(=C\c2cccc(OCc3ccc(Cl)cc3)c2)SC1=S | inactive
CC(NC(=O)OC(C)(C)C)C(=O)Oc1cc2oc(=O)cc(-c3ccccc3)c2cc1Cl (centres undefined) | inactive
O=c1cc(-c2ccccc2)c2ccc3c(c2o1)CN(Cc1cccc(Cl)c1)CO3 | inactive
CC(=O)Nc1ccc(C2=NN(c3ccccc3)C(c3cccs3)C2)cc1 (centres undefined) | inactive
C=CCn1cc(/C=C/c2cc[n+](C)cc2)c2ccccc21 | inactive
CN(C(=O)c1ccc(NC(=O)c2ccco2)cc1)c1ccccc1 | 7.08 µM (active)
CC1=NN(c2ccccc2)C(=O)C1/C=N/c1ccc(N(C)C)cc1 (centres undefined) | inactive
COc1ccc(/C=C/C(=O)Nc2ccc(S(=O)(=O)N3CCOCC3)cc2)c(OC)c1 | inactive
C/C(=N\NC(=S)Nc1cccc(C)c1)c1cc2ccccc2o1 | inactive
COc1ccc(C2=CC(c3cccc(OC)c3)n3nnnc3N2)cc1 (centres undefined) | inactive
COc1cc(/C=C/C(=O)OCC(=O)N2CCC(Cc3ccccc3)CC2)ccc1O | inactive
CC1CN(Cc2cnc(Cl)s2)CC(C)O1 (centres undefined) | inactive
O=C(C1CCCO1)N1CCN(C(=O)C23CC4CC(CC(C4)C2)C3)CC1 (centres undefined) | inactive
CC(=O)Nc1cc2ccc(OC(C)=O)cc2oc1=O | inactive
Cc1cccc(NC2=NC(=O)/C(=C/c3cccnc3)S2)c1 | inactive
COc1ccc(NC(=O)CCC(=O)NCc2ccco2)c([N+](=O)[O-])c1 | inactive
COc1ccccc1CNC(=O)Nc1nc(C(N)CCc2ccccc2)cs1 (centres undefined) | 39.8 µM (active)

Reference: ChEMBL document CHEMBL1201862, “PubChem BioAssay data set” (2004)
